Experimental data published in article PMC4336329 (PLoS ONE, 2015).
Out of some 310,000 compounds screened, about 14,000 (4.5%) showed an effect of 50% or more. The effect is printed as a negative number. Many of the other results were omitted from the sample, so strong results are more common in it than they were.

Molecular target: human ether-à-go-go-related gene (hERG) potassium channel (human, UniProt Q12809)
Assay: primary screen, population patch clamp on CHO cells stably expressing hERG; higher = less effect of the substance
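Further: peak tail current of the secondary pulse compared with the same well before compound.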

Chain of human ether-à-go-go-related gene (hERG) potassium channel (Q12809 whole entry, looked up): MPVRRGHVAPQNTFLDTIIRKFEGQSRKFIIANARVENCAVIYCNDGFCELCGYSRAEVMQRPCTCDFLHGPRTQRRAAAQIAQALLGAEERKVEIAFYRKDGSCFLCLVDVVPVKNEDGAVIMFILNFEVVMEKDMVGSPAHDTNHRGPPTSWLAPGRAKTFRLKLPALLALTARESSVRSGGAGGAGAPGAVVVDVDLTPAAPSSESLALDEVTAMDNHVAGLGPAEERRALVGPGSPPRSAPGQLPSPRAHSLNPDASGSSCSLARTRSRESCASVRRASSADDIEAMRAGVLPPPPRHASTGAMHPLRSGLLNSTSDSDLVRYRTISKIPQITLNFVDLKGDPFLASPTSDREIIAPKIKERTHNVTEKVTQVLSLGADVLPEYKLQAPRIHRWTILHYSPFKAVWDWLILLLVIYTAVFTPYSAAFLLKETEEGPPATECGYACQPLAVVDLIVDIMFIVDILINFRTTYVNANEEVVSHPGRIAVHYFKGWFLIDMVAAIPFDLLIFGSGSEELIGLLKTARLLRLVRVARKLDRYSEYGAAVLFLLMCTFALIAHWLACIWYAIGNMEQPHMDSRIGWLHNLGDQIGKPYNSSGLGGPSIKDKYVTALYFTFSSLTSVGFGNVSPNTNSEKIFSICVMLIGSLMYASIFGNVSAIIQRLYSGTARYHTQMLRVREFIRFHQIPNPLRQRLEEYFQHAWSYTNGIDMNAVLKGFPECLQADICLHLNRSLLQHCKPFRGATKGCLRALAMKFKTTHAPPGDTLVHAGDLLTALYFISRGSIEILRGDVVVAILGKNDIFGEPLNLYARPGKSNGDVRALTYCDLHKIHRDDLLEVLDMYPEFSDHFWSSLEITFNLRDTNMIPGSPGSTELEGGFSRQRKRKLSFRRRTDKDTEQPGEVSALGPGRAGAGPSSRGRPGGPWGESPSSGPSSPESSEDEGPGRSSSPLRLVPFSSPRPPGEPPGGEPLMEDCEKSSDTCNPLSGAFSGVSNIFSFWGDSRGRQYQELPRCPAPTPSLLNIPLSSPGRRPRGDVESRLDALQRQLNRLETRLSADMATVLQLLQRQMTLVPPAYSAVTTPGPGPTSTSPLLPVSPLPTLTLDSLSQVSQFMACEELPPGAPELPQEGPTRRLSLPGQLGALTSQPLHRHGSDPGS

SMILES | hERG current change (%, negative = inhibition) at 10uM
COc1ccc(C)c2sc(N(CCCN(C)C)C(=O)c3ccc(S(=O)(=O)N4CCc5ccccc5C4)cc3)nc12.Cl | 9.73%
COc1ccc(/C=C2\C(=O)NCC(=O)N2Cc2ccccc2)cc1 | 4.69%
CN(C)CCN(C)Cc1c2ccccc2c(CN(C)CCN(C)C)c2ccccc12 | 0.802%
Cc1ccc(NC(=O)C(c2ccccc2)N2CCN(C(=O)c3ccco3)CC2)cc1 (stereo not drawn) | -72.9%
Cc1ccc(NC(=O)COC(=O)COc2cccc3c2OC(C)(C)C3)cc1C | -13.9%
CC(Sc1nnc(C2CC2)n1C1CC1)C(=O)Nc1cccc(S(=O)(=O)N2CCOCC2)c1 (stereo not drawn) | -11.8%
CC(=O)c1ccccc1OCCCN1CCCCC1.O=C(O)C(=O)O | -31.8%
COc1ccc(C2c3ccc(O)cc3Oc3ncn4nc(-c5ccccn5)nc4c32)cc1OC (stereo not drawn) | -71.3%
CC(NCc1ccc(Cl)c(Cl)c1)C(O)c1ccccc1.Cl (stereo not drawn) | -0.311%
N/C(=N/OCC(=O)Nc1cccc2ccccc12)c1nonc1N | -14%
COc1ccc(C(CC(=O)Nc2cc([N+](=O)[O-])ccc2OC)c2ccccc2)cc1 (stereo not drawn) | 8.82%
Cc1ccc([N+](=O)[O-])cc1N=C(c1ccc([N+](=O)[O-])cc1)N1CCOCC1 | -20.8%
N#CC1(NC(=O)CSc2nnc(C3CC3)n2C2CC2)CCCCC1 | -8.52%
CN1C(=O)c2cccc3c(Br)ccc(c23)C1=O | -16.2%
Cc1cccc(C(=O)NNC(=O)c2ccc(Br)cc2)c1 | 4.62%
Cc1cc(C)c(C)c(S(=O)(=O)NCCCN2CCOCC2)c1C | 13.6%
O=C(NCc1ccccc1)C(=O)Nc1cccc(C(=O)O)c1 | 4.16%
O=C1C2CCCN2C(=O)N1CCCCN1CCN(c2ccc(F)cc2)CC1 (stereo not drawn) | -43.2%
Fc1ccc(CNc2nc(-c3cccnc3)nc3ccccc23)cc1 | -50.4%
COc1ccc2nc(C)cc(Nc3ccc(C)cc3)c2c1.Cl | -52.8%
COc1ccccc1CC(=O)N1CCN(c2ccccc2)CC1 | 9.19%
Cc1ccc(C(=O)NCCN2C3=NC[C@@H](Cc4ccccc4)N3C[C@H]2Cc2ccc(O)cc2)cc1Br | -71.1%
CC(NCc1cc(Br)ccc1OCC(=O)NCc1ccccc1)c1ccccc1.Cl (stereo not drawn) | -59.6%
CCOc1ccc(C(c2nnnn2Cc2ccccc2)N2CCN(C(=O)c3ccco3)CC2)cc1.Cl (stereo not drawn) | -57%
